Source: PubChem BioAssay
Sampled rows, rich in hits. Any-hit rate of the full collection: about 1.8%.
MIN6 prolif-1: induces beta-cell replication in MIN6 cells; MIN6 cells proliferation, ATPlite luminescence, 48 h; cells starved in 0.2% serum; 100% = growth in 10% serum; proliferation, % at 10 µM; 330,000 tested, 0.29% active; AID 2380;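 active = compounds whose signal lies at least 3.5 SD above the mean of all wells on their plate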
A3G deaminase: inhibitors of human APOBEC3G DNA deaminase | recombinant A3G, ssDNA deamination FAM/TAMRA fluorescence | 330,000 tested, 0.28% active | Q9HC16 | inhibition, % at 20 µM;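 active = inhibition of at least 40% at 20 µM, with no more than 30% in the related APOBEC3A deaminase screen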
Target sequence (Q9HC16 whole entry, looked up): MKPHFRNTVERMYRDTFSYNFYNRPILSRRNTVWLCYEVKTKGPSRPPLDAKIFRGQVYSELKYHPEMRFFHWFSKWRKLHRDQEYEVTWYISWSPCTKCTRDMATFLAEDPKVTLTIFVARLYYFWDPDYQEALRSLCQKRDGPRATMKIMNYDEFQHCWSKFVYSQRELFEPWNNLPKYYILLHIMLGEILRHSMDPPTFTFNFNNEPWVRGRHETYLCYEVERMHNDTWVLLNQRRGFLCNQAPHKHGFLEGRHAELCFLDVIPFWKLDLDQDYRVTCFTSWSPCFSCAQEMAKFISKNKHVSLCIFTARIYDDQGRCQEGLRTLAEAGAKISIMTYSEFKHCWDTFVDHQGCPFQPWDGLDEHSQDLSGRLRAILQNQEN
APOBEC3A inh: inhibitors of human APOBEC3A DNA deaminase. recombinant A3A, FAM/TAMRA ssDNA deamination fluorescence. inhibition, % at 20 µM. AID 493011. 330,000 tested, 0.41% active;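 active = at least 40% inhibition at 20 µM here, with at most 30% in a related deaminase screen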
Target sequence (P31941 whole entry, looked up): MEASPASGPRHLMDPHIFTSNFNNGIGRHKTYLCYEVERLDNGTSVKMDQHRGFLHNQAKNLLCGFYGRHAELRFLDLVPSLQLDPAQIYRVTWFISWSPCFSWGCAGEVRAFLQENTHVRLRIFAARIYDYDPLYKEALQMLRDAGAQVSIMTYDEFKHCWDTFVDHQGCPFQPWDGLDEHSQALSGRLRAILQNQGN
VLA-4 inh: inhibition in a human VLA-4 binding assay. P13612. VLA-4 expressing cells, ligand binding flow cytometry. inhibition, % (about 7 µM as worked out from the volumes in the protocol). 330,000 tested, 0.2% active; in the data active = inhibition above about 50%
CendR NRP1 mod: modulators of CendR peptide binding to human neuropilin-1; O14786; FAM-RPARPAR peptide binding to NRP-1, fluorescence polarization; inhibition, % at 25 µM; 360,000 tested, 0.85% active; AID 602438;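 active = inhibition or corrected inhibition above about 18%, plus a signal ratio from 0.5 to 1.5, limit read from the data, passing the limit was not always enough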
MIN6 prolif-2: confirmation of inducers of beta-cell replication in MIN6 cells; shares compounds with MIN6 prolif-1; MIN6 beta-cell proliferation, ATPlite luminescence, 48 h; cells kept in 0.2% serum; scaled between 0.2% and 10% serum; proliferation increase, % at 50 µM; 920 tested, under 10 active; AID 463095;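 active = proliferation increase above 40% at any of the four tested concentrations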
Of the large screens only hits and unclear results are named; the others gave an inactive call (follow-up assays come after a bar, where shown).

CCOC(=O)C1CCN(c2cc3c(cc2NC(=O)c2ccccc2Cl)n(C)c(=O)n3C)CC1	MIN6 prolif-1 15 | MIN6 prolif-2 inactive
CCOC(=O)N1CCC(NC(=O)C2CCN(S(=O)(=O)c3ccc4c(c3)oc(=O)n4C)CC2)CC1	none
Clc1ccc(C2CC(c3cccs3)n3ncnc3N2)cc1 (centres undefined)	none
COc1ccc2cc(C(=O)/C=C/c3cc(OC)c(OC)c(OC)c3)ccc2c1	CendR NRP1 mod 26.6
O=C(Nc1nnc([C@@H]2C[C@H](O)[C@@H](CO)O2)s1)NC(c1ccccc1)c1ccccc1	none (no result: MIN6 prolif-1, A3G deaminase, APOBEC3A inh, VLA-4 inh)
C[C@@H]1CN([C@H](C)CO)C(=O)Cc2cc(NC(=O)Nc3ccccc3)ccc2O[C@@H]1CN(C)Cc1ccc2c(c1)OCO2	none
CCn1ccnc1CN(C)C(=O)C1CCC(=O)N(Cc2cccc(C(F)(F)F)c2)C1 (centres undefined)	none
CC(=O)OCC1OC(OCc2cn(C[C@H]3CC[C@H](Cn4cc(COC5OC(COC(C)=O)C(OC(C)=O)C(OC(C)=O)C5OC(C)=O)nn4)O3)nn2)C(OC(C)=O)C(OC(C)=O)C1OC(C)=O (some centres undefined)	CendR NRP1 mod 19
O=C(NC1CC1)c1ccc(NS(=O)(=O)c2ccc(F)cc2)cc1	none
CC(C)Cn1cnc2c1c(=O)n(CC(=O)O)c(=O)n2Cc1ccccc1	none
COc1ccc(NC(=O)CSc2ccccc2)cc1S(=O)(=O)N1CCCCC1	MIN6 prolif-1 4.7 | MIN6 prolif-2 inactive
COCCCNC(=O)c1ccccc1-c1cc(C)no1	none
CCCC(C)NC(=S)NC(=O)c1cc(S(=O)(=O)N2CCOCC2)ccc1C (centres undefined)	none
CCCC[C@@H]1CNC(=O)C(=O)N1CC1CCCCC1	none (no result: MIN6 prolif-1, A3G deaminase, APOBEC3A inh, VLA-4 inh)
C[C@@H]1CN([C@@H](C)CO)C(=O)CCCn2nncc2CO[C@@H]1CN(C)S(=O)(=O)c1cccs1	none (no result: MIN6 prolif-1, A3G deaminase, APOBEC3A inh, VLA-4 inh)
CC(C)[C@H](NS(=O)(=O)c1ccccc1)C(=O)OCC(=O)Nc1ccc2c(c1)OCO2	MIN6 prolif-1 4.6 | MIN6 prolif-2 inactive
COc1ccc(OC)c(N2C(N)=NC(N)=NC23CCCC3)c1	MIN6 prolif-1 5.7 | MIN6 prolif-2 inactive
O=S(=O)(c1ccccc1)N1CCN(c2ncccn2)CC1	none
COc1ccc(N2CCN(C(=O)c3cn(C4CCCC4)c(=O)c4c3c3ccccc3n4C)CC2)cc1	CendR NRP1 mod 39
Cc1cccn2c(=O)c3cc(C(=O)NCCc4ccccc4)sc3nc12	MIN6 prolif-1 7.4 | MIN6 prolif-2 inactive
Cc1ccc2c(C)c(C(=O)NCC3CCOCC3)oc2c1C	none (no result: MIN6 prolif-1, A3G deaminase, APOBEC3A inh, VLA-4 inh)
CCc1ccc(NC(=O)N(CCCN2CCOCC2)C(C)c2cc3cccc(OC)c3o2)cc1 (centres undefined)	CendR NRP1 mod 37
O=C(NCc1ccc(F)cc1)C(c1ccco1)N(C(=O)c1csnn1)c1ccccc1 (centres undefined)	MIN6 prolif-1 11 | MIN6 prolif-2 inactive
CCN(CC)C(=O)Oc1cc(COC)nc(-c2ccccc2)n1	MIN6 prolif-1 5.3 | MIN6 prolif-2 inactive
CC1CCCCC1Nc1ncnc2sccc12 (centres undefined)	none
COc1ccc2[nH]c(C(=O)Nc3ccc4c(c3)OCO4)cc2c1	none
Cn1nc2c(c1C(=O)N1CCCC(C(=O)c3cc(F)ccc3F)C1)CCCC2 (centres undefined)	CendR NRP1 mod 52.8
COc1cccc(NC(=S)NNC(=O)Cn2nc([N+](=O)[O-])cc2C)c1	CendR NRP1 mod 29.7
COc1cc2ccc(CC(N)=O)cc2cc1OC	CendR NRP1 mod 37 (no result: MIN6 prolif-1, A3G deaminase, APOBEC3A inh, VLA-4 inh)
COCCN1C=C2C(=O)C(C)(OC(=O)C3CCCC3)C(=O)C(c3ccccc3)=C2C=C1CCCC(=O)OC (centres undefined)	CendR NRP1 mod 25.9
CN(C)c1ccccc1-c1csc(N2CCC(C(N)=O)CC2)n1	none
CN1CCN(c2c([N+](=O)[O-])cnc3ccccc23)CC1	none
COc1ccc(/C=C/C(=O)OCC(=O)NC2CCCC2)cc1OC	MIN6 prolif-1 11 | MIN6 prolif-2 inactive
COc1ccc(CC(=O)OCC(=O)NC2CC2)cc1	CendR NRP1 mod 24
CSc1ccccc1NC(=O)COc1ccc2c(c1)OCO2	none
O=[N+]([O-])c1cccc(C=NNC(=S)NC23CC4CC(CC(C4)C2)C3)c1	none (no result: MIN6 prolif-1, A3G deaminase, APOBEC3A inh, VLA-4 inh)
CCNS(=O)(=O)c1ccc(NC(=O)c2cccnc2)cc1	MIN6 prolif-1 11 | MIN6 prolif-2 inactive
O=C(NN=C1CCCCCC1)c1ccncc1	none
CC(=O)NC1=C(NC2CCS(=O)(=O)C2)C(=O)c2ccccc2C1=O (centres undefined)	none
Cc1ccc(OCCN2C(=O)C(=O)c3cc(C)ccc32)cc1	none
CCOc1ccccc1C(=O)NCC(=O)NCC(c1ccco1)N1CCCCC1 (centres undefined)	none
Cc1cccc(NC(=O)C2CCN(C(=O)[C@@H]3Cc4ccccc4CN3)CC2)c1	MIN6 prolif-1 5.2 | MIN6 prolif-2 inactive
O=C(NC1CCCCCC1)C1CCN(S(=O)(=O)c2ccc(F)cc2)CC1	MIN6 prolif-1 6.5 | MIN6 prolif-2 inactive
CC(=O)OCC1OC(OCc2cn(C[C@H]3CC[C@@H]([C@@H]4CC[C@H](Cn5cc(COC6OC(COC(C)=O)C(OC(C)=O)C(OC(C)=O)C6OC(C)=O)nn5)O4)O3)nn2)C(OC(C)=O)C(OC(C)=O)C1OC(C)=O (some centres undefined)	none
COc1ccc(C(O)Cn2ccsc2=NC(C)=O)cc1 (centres undefined)	none
CO/N=C/NC(=O)c1c(OC)ccnc1Oc1ccccc1	CendR NRP1 mod 25.6
CC(=O)c1cccc(NC(=O)Cn2cnc(S(=O)(=O)N3CCCC3)c2)c1	none
Cc1cc(NC(=O)Nc2cc(Cl)ccc2C)no1	CendR NRP1 mod 19.5
O=C(Nc1ccc(Br)cc1)C1CC(O)CN1C(=O)OCc1ccccc1 (centres undefined)	MIN6 prolif-1 11 | MIN6 prolif-2 inactive
CCn1cc(CN(C)S(=O)(=O)c2cccc([N+](=O)[O-])c2)cn1	MIN6 prolif-1 7.2 | MIN6 prolif-2 inactive
CS(=O)(=O)c1ccc(-c2csc(-c3cccnc3)n2)cc1	MIN6 prolif-1 9.8 | MIN6 prolif-2 inactive
CCc1nnc(NC(=O)CCC(=O)N2CCN(c3cc(Cl)ccc3C)CC2)s1	none
O=C(c1ccc(Cl)cc1)c1cnc(-c2ccccc2)s1	none (no result: MIN6 prolif-1, A3G deaminase, APOBEC3A inh, VLA-4 inh)
O=S(=O)(NCc1ccccc1)c1ccc(S(=O)(=O)N(Cc2ccccn2)Cc2ccco2)cc1	CendR NRP1 mod 38
O=C(O)CN1C(=O)C2C3C=CC(C3)C2C1=O (centres undefined)	none
CCOC(=O)c1ccc(NS(=O)(=O)c2ccc(SC)cc2)cc1	none
CC1CC(=O)Nc2cc([N+](=O)[O-])ccc2N1 (centres undefined)	CendR NRP1 mod 32
CCOC(=O)C1(CC)NC(c2cccc(F)c2)C2C(=O)N(CC)C(=O)C21 (centres undefined)	MIN6 prolif-1 7.2 | MIN6 prolif-2 inactive
CCN1CCN(c2ccc(S(=O)(=O)N3CCOCC3)cc2NC(=O)COc2ccc(F)cc2Cl)CC1	none
CCN1CCN(C(c2cc3cccc(C)c3[nH]c2=O)c2nnnn2Cc2ccccc2)CC1 (centres undefined)	CendR NRP1 mod 39
COC(=O)c1cccc(NC(=S)NCc2ccc(F)cc2)c1	CendR NRP1 mod 46
COc1ccc([N+](=O)[O-])cc1NC(=O)c1ccc(N2C(=O)CCC2=O)cc1	MIN6 prolif-1 7.8 | MIN6 prolif-2 inactive
Cc1cc(=O)oc2cc(NS(=O)(=O)c3ccccc3)ccc12	none
